This is part of a sample that, as a whole, favours compounds with a hit. Of some 79,000 tested, about 15% had one in any assay. Calls of active or inactive are those of the source. Rule as the data show it: active = growth inhibition above about 70%; inactive = the rest.
Assays:
[1] = NCI Yeast Anticancer Drug Screen. Data for the rad52 strain (AID 147);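 also: 0% = growth of vehicle-treated control cultures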; conditions: S. cerevisiae rad52 mutant growth inhibition, active compounds read high
Outline: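 Read-out: growth inhibition versus vehicle-treated controls. Cells were a DNA repair-deficient yeast strain treated with compounds.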

[2] = NCI Yeast Anticancer Drug Screen. Data for the wt1 strain (AID 149);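 also: 0% = growth of vehicle-treated wt1 cultures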; conditions: S. cerevisiae wt1 strain (SPY 50644) growth inhibition, active compounds read high
Outline: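 Each compound is tested on wt1 yeast and the loss of growth versus vehicle gives the inhibition value.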

[3] = NCI Yeast Anticancer Drug Screen. Data for the rad50EPP+ strain (AID 151);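 also: 0% = growth of vehicle-treated control cultures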; conditions: S. cerevisiae rad50 mutant strain, active compounds read high
Outline: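 Growth inhibition read against vehicle controls in rad50EPP+ yeast, a strain altered in DNA damage repair, after compound exposure.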

[4] = NCI Yeast Anticancer Drug Screen. Data for the rad50 strain (AID 155);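 also: 0% = growth of vehicle-only cultures of the same strain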; conditions: S. cerevisiae rad50 strain growth inhibition, active compounds read high
Outline: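 Vehicle-treated cultures provide the reference for the growth inhibition reported for compound-exposed, repair-deficient yeast.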

[5] = NCI Yeast Anticancer Drug Screen. Data for the mec2-1 strain (AID 157); conditions: S. cerevisiae mec2-1 strain, active compounds read high
Outline: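 Yeast mec2-1 mutant treated with compound. Readout: growth inhibition vs vehicle controls.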

[6] = NCI Yeast Anticancer Drug Screen. Data for the rad14 strain (AID 159);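 also: 0% = growth of vehicle-treated control cultures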; conditions: S. cerevisiae rad14 strain growth inhibition, active compounds read high
Outline: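 Inhibition of growth is reported for a repair-deficient yeast mutant following compound treatment, calculated relative to cultures that received vehicle.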

[7] = NCI Yeast Anticancer Drug Screen. Data for the sgs1 mgt1 strain (AID 161);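 also: 0% = growth of cultures given vehicle only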; conditions: S. cerevisiae sgs1 mgt1 strain, active compounds read high
Outline: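 Mutant yeast exposed to compound; growth scored against vehicle-only wells.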

[8] = NCI Yeast Anticancer Drug Screen. Data for the CLN2oe strain (AID 163);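 also: 0% = growth of vehicle-only control cultures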; conditions: S. cerevisiae CLN2oe strain, active compounds read high
Outline: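 Read-out: yeast growth inhibition, expressed relative to vehicle-only controls. The strain bears an engineered cell-cycle alteration.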

[9] = NCI Yeast Anticancer Drug Screen. Data for the cln2 rad14 strain (AID 165);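 also: 0% = growth equal to vehicle treated cultures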; conditions: S. cerevisiae cln2 rad14 strain, active compounds read high
Outline: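 cln2 rad14 yeast strain; compound exposure; growth inhibition read vs vehicle controls.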

[10] = NCI Yeast Anticancer Drug Screen. Data for the bub3 strain (AID 167); conditions: S. cerevisiae bub3 mutant strain, active compounds read high
Outline: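 Mutant yeast screening strain plus compound; vehicle-treated cultures serve as the 0% inhibition reference.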

[11] = NCI Yeast Anticancer Drug Screen. Data for the wt2 strain (AID 169); conditions: S. cerevisiae wt2 strain growth inhibition, active compounds read high
Outline: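 Read-out: growth inhibition versus vehicle-treated control cultures after compound exposure of the yeast strain.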

[12] = NCI Yeast Anticancer Drug Screen. Data for the mlh1 strain (AID 171);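 also: 0% = growth of vehicle-treated control cultures of the same strain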; conditions: S. cerevisiae mlh1 strain growth inhibition, active compounds read high
Outline: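 Read-out: growth inhibition versus vehicle controls. Strain: engineered yeast with a defined DNA repair or cell cycle defect, compound-treated.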

[13] = NCI Yeast Anticancer Drug Screen. Data for the sgs1 strain (AID 173);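 also: 0% = growth of vehicle-only control cultures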; conditions: S. cerevisiae sgs1 mutant, active compounds read high
Outline: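 Read-out: yeast growth inhibition relative to vehicle controls, following compound exposure of a strain with a defined DNA repair/cell cycle alteration.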

[14] = NCI Yeast Anticancer Drug Screen. Data for the mlh1 rad18 strain (AID 175); conditions: S. cerevisiae mlh1 rad18 strain growth inhibition, active compounds read high
Outline: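 Yeast w/ defined DNA-repair lesions; compound exposure; growth vs vehicle controls → % inhibition.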

[15] = NCI Yeast Anticancer Drug Screen. Data for the rad18 strain (AID 177); conditions: S. cerevisiae rad18 mutant growth inhibition, active compounds read high
Outline: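 Readout: growth inhibition vs vehicle controls. Cells: genetically altered yeast strain, DNA repair defect.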

[16] = NCI Yeast Anticancer Drug Screen. Data for the mgt1 strain (AID 153); conditions: S. cerevisiae mgt1 mutant growth inhibition, active compounds read high
Outline: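 mgt1 yeast grown with test compound; read-out is growth inhibition versus vehicle-treated cultures.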

[17] = at 5.0 µM (retest, dose inferred, filed as 0.5)
[18] = at 50.0 µM (retest, dose inferred, filed as 5.0)

Measured: growth inhibition

Nc1nc(F)nc2c1ncn2C1OC(COP(=O)(O)O)C(O)C1O (centres undefined)
inactive: [1]; at 1.2 µM 2% | [1]; at 3.7 µM 5% | [1]; at 11.0 µM 12% | [1]; at 33.0 µM 22% | [1]; at 100.0 µM 52% | [2]; at 1.2 µM 1% | [2]; at 3.7 µM 1% | [2]; at 11.0 µM 2% | [2]; at 33.0 µM 5% | [2]; at 100.0 µM 2% | [3]; at 1.2 µM 3% | [3]; at 3.7 µM 12% | [3]; at 11.0 µM 26% | [3]; at 33.0 µM 43% | [3]; at 100.0 µM 67% | [4]; at 1.2 µM 3% | [4]; at 3.7 µM 9% | [4]; at 11.0 µM 18% | [4]; at 33.0 µM 32% | [4]; at 50.0 µM 11.1% | [4]; at 100.0 µM 61% | [5]; at 1.2 µM 1% | [5]; at 3.7 µM 7% | [5]; at 11.0 µM 13% | [5]; at 33.0 µM 27% | [5]; at 50.0 µM 4.2% | [6]; at 1.2 µM -1% | [6]; at 3.7 µM -2% | [6]; at 11.0 µM 2% | [6]; at 33.0 µM 5% | [6]; at 100.0 µM 19% | [7]; at 50.0 µM -1.15% | [8]; at 1.2 µM -4% | [8]; at 3.7 µM -5% | [8]; at 11.0 µM -5% | [8]; at 33.0 µM -5% | [8]; at 100.0 µM -2% | [9]; at 50.0 µM -3.75% | [10]; at 1.2 µM -8% | [10]; at 3.7 µM -8% | [10]; at 11.0 µM -3% | [10]; at 33.0 µM -10% | [10]; at 50.0 µM -29.9% | [10]; at 100.0 µM -1% | [11]; at 1.2 µM -2% | [11]; at 3.7 µM 1% | [11]; at 11.0 µM 1% | [11]; at 33.0 µM 6% | [11]; at 100.0 µM 18% | [12]; at 1.2 µM 0% | [12]; at 3.7 µM 2% | [12]; at 11.0 µM 5% | [12]; at 33.0 µM 9% | [12]; at 100.0 µM 19% | [13]; at 1.2 µM 18% | [13]; at 3.7 µM 30% | [13]; at 11.0 µM 39% | [13]; at 33.0 µM 47% | [13]; at 100.0 µM 53% | [14]; at 50.0 µM -26.4% | [15]; at 1.2 µM -2% | [15]; at 3.7 µM -1% | [15]; at 11.0 µM 1% | [15]; at 33.0 µM 5% | [15]; at 100.0 µM 19%
active: [5]; at 100.0 µM 87%

c1ccc2c(c1)ccc1c3ccncc3ccc21
inactive: [1]; at 1.2 µM 15% | [2]; at 1.2 µM -6% | [2]; at 3.7 µM -3% | [2]; at 11.0 µM 47% | [3]; at 1.2 µM 35% | [4]; at 1.2 µM 12% | [5]; at 1.2 µM 3% | [5]; at 3.7 µM 4% | [5]; [17] -15% | [7]; [17] -15% | [8]; at 1.2 µM 0% | [8]; at 3.7 µM 13% | [9]; [17] -11% | [10]; at 1.2 µM 8% | [10]; at 3.7 µM 35% | [10]; [17] 16% | [11]; at 1.2 µM -3% | [11]; at 3.7 µM 0% | [12]; at 1.2 µM 4% | [12]; at 3.7 µM 2% | [13]; at 1.2 µM -3% | [13]; at 3.7 µM 12% | [14]; [17] -4% | [15]; at 1.2 µM -2% | [15]; at 3.7 µM 18%
active: [1]; at 3.7 µM 80% | [1]; at 11.0 µM 99% | [1]; at 33.0 µM 99% | [1]; at 100.0 µM 95% | [2]; at 33.0 µM 99% | [2]; at 100.0 µM 97% | [3]; at 3.7 µM 86% | [3]; at 11.0 µM 98% | [3]; at 33.0 µM 98% | [3]; at 100.0 µM 92% | [4]; at 3.7 µM 74% | [4]; [17] 90% | [4]; at 11.0 µM 98% | [4]; at 33.0 µM 99% | [4]; [18] 94% | [4]; at 50.0 µM 97.8% | [4]; at 100.0 µM 93% | [5]; at 11.0 µM 85% | [5]; at 33.0 µM 99% | [5]; [18] 95% | [5]; at 50.0 µM 98.2% | [5]; at 100.0 µM 98% | [7]; [18] 97% | [7]; at 50.0 µM 98% | [8]; at 11.0 µM 93% | [8]; at 33.0 µM 99% | [8]; at 100.0 µM 96% | [9]; [18] 96% | [9]; at 50.0 µM 96% | [10]; at 11.0 µM 93% | [10]; at 33.0 µM 99% | [10]; [18] 96% | [10]; at 50.0 µM 97.1% | [10]; at 100.0 µM 98% | [11]; at 11.0 µM 80% | [11]; at 33.0 µM 99% | [11]; at 100.0 µM 96% | [12]; at 11.0 µM 83% | [12]; at 33.0 µM 99% | [12]; at 100.0 µM 96% | [13]; at 11.0 µM 96% | [13]; at 33.0 µM 99% | [13]; at 100.0 µM 94% | [14]; [18] 94% | [14]; at 50.0 µM 97.5% | [15]; at 11.0 µM 96% | [15]; at 33.0 µM 99% | [15]; at 100.0 µM 94%

Cc1cc(O)c2c(c1O)C(=O)C13C(=C2O)C(=O)C2C(O)C1C1C(O)C3C(=O)C3=C(O)c4c(O)cc(C)c(O)c4C(=O)C321 (centres undefined)
active: [1]; at 33.0 µM 89% | [1]; at 100.0 µM 90% | [2]; at 33.0 µM 80% | [2]; at 100.0 µM 85% | [16]; at 33.0 µM 86% | [16]; at 100.0 µM 82% | [4]; at 33.0 µM 79% | [4]; [18] 84% | [4]; at 50.0 µM 77.3% | [4]; at 100.0 µM 80% | [5]; [17] 75% | [5]; at 11.0 µM 76% | [5]; at 33.0 µM 86% | [5]; [18] 93% | [5]; at 50.0 µM 85.3%
inactive: [1]; at 1.2 µM 28% | [1]; at 3.7 µM 39% | [1]; at 11.0 µM 58% | [2]; at 1.2 µM -7% | [2]; at 3.7 µM 2% | [2]; at 11.0 µM 38% | [16]; at 1.2 µM 5% | [16]; at 3.7 µM 26% | [16]; at 11.0 µM 61% | [4]; at 1.2 µM 29% | [4]; at 3.7 µM 37% | [4]; [17] 12% | [4]; at 11.0 µM 51% | [5]; at 1.2 µM 19% | [5]; at 3.7 µM 34%

— PubChem BioAssay (NCI)
